About 83,000 compounds went through this panel and 20% of them were active in at least one assay; those are over-represented in the sample as a whole.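 Percent growth is the endpoint: 0 to 100 indicates growth inhibition (40 means 60% inhibition), 0 means no net growth, and negative values indicate cell death.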 A number with no mark means an inactive call. Activity calls are given as the source filed them. The calls were made as follows: active = growth percent below 10; inactive = the rest.
Tested on: HL-60(TB) leukemia
Experiment: NCI-60 one-dose screen, 48 h (100 = growth as untreated, 0 = no growth, -100 = all killed)
Details: 10 µM unless noted

SMILES	growth
CC(=C(c1ccc(OCCN(C)C)cc1)c1ccc(OCCN(C)C)cc1)c1ccc(Cl)cc1	-53.5% (active)
Brc1ccc(-c2cc(-c3ccc4c(c3)OCCO4)n[nH]2)s1	3.16% (active)
COc1ccc2[nH]cc(-c3cc(N)n4nc(-c5c[nH]c6ccc(OC)cc56)cc4n3)c2c1	-46.1% (active)
COc1ccc(N2CCN(C(=O)CSc3ccc(-c4nc5cc(C)c(C)cc5[nH]4)cn3)CC2)cc1	29.4%
O=C(CCCCCCN1CC(=O)N2[C@@H](c3cccc(Cl)c3)c3[nH]c4ccccc4c3C[C@H]2C1=O)NO	8.21% (active)
Cc1nc(-c2cc3ccccc3oc2=O)ccc1C(=O)/C=C/c1ccccn1	32.9%
COc1ccc(-n2c(SCC(=O)Nc3ccc(-c4nc5ccccc5[nH]4)cc3)nc3ccccc3c2=O)cc1	45.6%
